Assay results from PubChem BioAssay AID1159580 (chemical genetic matrix, 2015).
The whole screen tested about 5,500 compounds, of which about 2,000 (36%) were called active. Not shown: some 18% with an inconclusive outcome. No stated cut-off is given here; in the data, active means normalized growth mostly below about 0.91 (no sharp cut-off); inconclusive means no clear call, values can overlap the other calls; inactive means mostly above about 0.92. The list shows a part of the results.

Experiment: chemical genetic growth profiling, strain panel (AID 1159580);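 further: tested at 20 µM; growth read once vehicle control cultures reached saturation at 30 °C; 1 = growth at the plate median or of vehicle wells; lower values mean less growth of the strain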
Settings: growth OD

Measured: normalized growth

COc1cc(NS(=O)(=O)c2ccc(N)cc2)nc(OC)n1
inactive: S. cerevisiae deletion strains, locus YJR066W, strain TOR1, active compounds read low 0.933 | S. cerevisiae deletion strains, locus YKL009W, strain mrt4, active compounds read low 0.985 | S. cerevisiae deletion strains, locus YKL068W, active compounds read low 0.984 | S. cerevisiae deletion strains, locus YKL085W, strain MDH1 (second series), active compounds read low 0.991 | S. cerevisiae deletion strains, locus YKL085W, strain MDH1, active compounds read low 0.991 | S. cerevisiae deletion strains, locus YKL160W, strain elf1, active compounds read low 0.969 | S. cerevisiae deletion strains, locus YKL190W, strain CNB1, active compounds read low 0.999 | S. cerevisiae deletion strains, locus YKR001C, strain vps1, active compounds read low 1 | S. cerevisiae deletion strains, locus YKR026C, strain gcn3, active compounds read low 0.973 | S. cerevisiae deletion strains, locus YKR091W, strain srl3, active compounds read low 0.982 | S. cerevisiae deletion strains, locus YLL001W, strain dnm1, active compounds read low 0.982 | S. cerevisiae deletion strains, locus YLL026W, active compounds read low 0.992 | S. cerevisiae deletion strains, locus YLL041C, strain sdh2, active compounds read low 0.992 | S. cerevisiae deletion strains, locus YLR027C, strain aat2, active compounds read low 0.988 | S. cerevisiae deletion strains, locus YLR039C, strain RIC1, active compounds read low 0.997 | S. cerevisiae deletion strains, locus YLR058C, strain SHM2, active compounds read low 0.982 | S. cerevisiae deletion strains, locus YLR102C, strain apc9, active compounds read low 0.985 | S. cerevisiae deletion strains, locus YLR113W, strain HOG1, active compounds read low 0.961 | S. cerevisiae deletion strains, locus YLR221C, strain rsa3, active compounds read low 0.986 | S. cerevisiae deletion strains, locus YLR258W, strain gsy2, active compounds read low 0.979 | S. cerevisiae deletion strains, locus YLR262C, strain YPT6 (second series), active compounds read low 0.952 | S. cerevisiae deletion strains, locus YLR262C, strain YPT6, active compounds read low 0.97 | S. cerevisiae deletion strains, locus YLR268W, strain sec22, active compounds read low 0.98 | S. cerevisiae deletion strains, locus YLR320W, strain mms22, active compounds read low 0.972 | S. cerevisiae deletion strains, locus YLR330W, strain CHS5, active compounds read low 0.984 | S. cerevisiae deletion strains, locus YLR342W, strain FKS1 (second series), active compounds read low 0.95 | S. cerevisiae deletion strains, locus YLR342W, strain FKS1, active compounds read low 0.986 | S. cerevisiae deletion strains, locus YLR357W, strain rsc2, active compounds read low 0.921 | S. cerevisiae deletion strains, locus YLR370C, strain arc18, active compounds read low 0.977 | S. cerevisiae deletion strains, locus YLR371W, strain rom2, active compounds read low 0.982 | S. cerevisiae deletion strains, locus YLR384C, strain iki3, active compounds read low 0.97 | S. cerevisiae deletion strains, locus YLR418C, strain cdc73, active compounds read low 0.969 | S. cerevisiae deletion strains, locus YML016C, strain PPZ1, active compounds read low 0.983 | S. cerevisiae deletion strains, locus YML032C, strain rad52, active compounds read low 0.983 | S. cerevisiae deletion strains, locus YML120C, strain ndi1, active compounds read low 0.972 | S. cerevisiae deletion strains, locus YML124C, strain tub3, active compounds read low 0.988 | S. cerevisiae deletion strains, locus YMR058W, strain fet3, active compounds read low 0.996 | S. cerevisiae deletion strains, locus YMR078C, strain ctf18, active compounds read low 0.984 | S. cerevisiae deletion strains, locus YMR125W, strain sto1, active compounds read low 0.978 | S. cerevisiae deletion strains, locus YMR129W, active compounds read low 0.983 | S. cerevisiae deletion strains, locus YMR205C, strain PFK2, active compounds read low 0.971 | S. cerevisiae deletion strains, locus YMR223W, strain ubp8, active compounds read low 0.987 | S. cerevisiae deletion strains, locus YMR231W, strain pep5, active compounds read low 0.982 | S. cerevisiae deletion strains, locus YMR307W, strain GAS1, active compounds read low 0.933 | S. cerevisiae deletion strains, locus YNL067W, strain RPL9B, active compounds read low 1.01 | S. cerevisiae deletion strains, locus YNL071W, strain lat1, active compounds read low 0.975 | S. cerevisiae deletion strains, locus YNL153C, strain GIM3, active compounds read low 1.04 | S. cerevisiae deletion strains, locus YNL183C, strain NPR1, active compounds read low 0.943 | S. cerevisiae deletion strains, locus YNL209W, strain ssb2, active compounds read low 0.97 | S. cerevisiae deletion strains, locus YNL233W, strain BNI4, active compounds read low 1 | S. cerevisiae deletion strains, locus YNL248C, strain rpa49, active compounds read low 0.969 | S. cerevisiae deletion strains, locus YNL250W, strain rad50, active compounds read low 0.988 | S. cerevisiae deletion strains, locus YNL271C, strain bni1, active compounds read low 0.978 | S. cerevisiae deletion strains, locus YNL298W, strain CLA4, active compounds read low 0.962 | S. cerevisiae deletion strains, locus YNL307C, strain MCK1, active compounds read low 0.981 | S. cerevisiae deletion strains, locus YNL322C, strain KRE1 (second series), active compounds read low 0.976 | S. cerevisiae deletion strains, locus YNL322C, strain KRE1, active compounds read low 0.996 | S. cerevisiae deletion strains, locus YNR049C, strain mso1, active compounds read low 0.979 | S. cerevisiae deletion strains, locus YNR052C, strain pop2, active compounds read low 0.986 | S. cerevisiae deletion strains, locus YOL006C, strain TOP1, active compounds read low 1.05 | S. cerevisiae deletion strains, locus YOL012C, strain htz1 0.758 | S. cerevisiae deletion strains, locus YOL147C, strain pex11, active compounds read low 0.978 | S. cerevisiae deletion strains, locus YOR001W, strain rrp6, active compounds read low 0.988 | S. cerevisiae deletion strains, locus YOR061W, strain CKA2, active compounds read low 0.977 | S. cerevisiae deletion strains, locus YOR069W, strain VPS5, active compounds read low 0.985 | S. cerevisiae deletion strains, locus YOR070C, strain gyp1, active compounds read low 0.981 | S. cerevisiae deletion strains, locus YOR080W, strain dia2, active compounds read low 0.966 | S. cerevisiae deletion strains, locus YOR083W, strain WHI5, active compounds read low 0.981 | S. cerevisiae deletion strains, locus YOR106W, strain vam3, active compounds read low 0.977 | S. cerevisiae deletion strains, locus YOR136W, strain idh2, active compounds read low 0.991 | S. cerevisiae deletion strains, locus YOR144C, strain elg1, active compounds read low 0.992 | S. cerevisiae deletion strains, locus YOR184W, strain ser1, active compounds read low 0.991 | S. cerevisiae deletion strains, locus YOR231W, strain MKK1, active compounds read low 0.968 | S. cerevisiae deletion strains, locus YOR265W, strain rbl2, active compounds read low 0.992 | S. cerevisiae deletion strains, locus YOR270C, strain vph1, active compounds read low 0.965 | S. cerevisiae deletion strains, locus YOR290C, strain snf2, active compounds read low 0.991 | S. cerevisiae deletion strains, locus YOR316C, strain cot1, active compounds read low 0.988 | S. cerevisiae deletion strains, locus YPL051W, strain arl3, active compounds read low 0.973 | S. cerevisiae deletion strains, locus YPL055C, strain LGE1, active compounds read low 1.03 | S. cerevisiae deletion strains, locus YPL078C, strain atp4, active compounds read low 0.965 | S. cerevisiae deletion strains, locus YPL106C, strain sse1, active compounds read low 0.976 | S. cerevisiae deletion strains, locus YPL240C, strain hsp82, active compounds read low 0.98 | S. cerevisiae deletion strains, locus YPL241C, strain CIN2, active compounds read low 0.994 | S. cerevisiae deletion strains, locus YPL256C, strain CLN2, active compounds read low 0.966 | S. cerevisiae deletion strains, locus YPR119W, strain clb2, active compounds read low 0.989 | S. cerevisiae deletion strains, locus YPR141C, strain kar3, active compounds read low 0.982 | S. cerevisiae deletion strains, locus YPR163C, strain tif3, active compounds read low 0.973 | S. cerevisiae deletion strains, locus YPR167C, strain met16, active compounds read low 0.986 | S. cerevisiae deletion strains, strain wtn01, active compounds read low 0.981 | S. cerevisiae strains, strain wild type, active compounds read low 0.991
